The source of these data is PubChem BioAssay (EPA / NIEHS).

Assay [1] in a line: STM_H9_NormalizedViability: Cytotoxicity Assessment at 120 hours in the Stemina devTOX quickPredict H9 human embryonic stem cell (hESC)-based Assay (AID 2283784). Put shortly: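 CellTiter-Fluor RFU, background-subtracted, expressed relative to 0.1% DMSO neutral control by plate. Pluripotent H9 cells; treatment with daily re-dosing. Plates carried 1uM methotrexate (positive) and 5 nM methotrexate (negative) references.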

In assay [2] the target is AR (gene 367) (UniProt P10275). Description: ACEA_AR_antagonist_80hr: ACEA Biosciences xCELLigence Real-Time Cell Analysis on Androgen Receptor Antagonism for Proliferation (AID 2283787).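 Note: 22Rv1 human prostate cancer cells with growth followed by electrical impedance; hits lower the impedance growth signal relative to DMSO.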 Put shortly: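 Using 22Rv1 cells held in assay medium, we dosed compounds (100 uM maximum final, 1:4 serial, eight points, 0.5% DMSO at top) and recorded cell-electrode impedance; the 80 hr timepoint was analyzed against DMSO.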

Assay [3] relates to turtle Androgen Receptor (AR), gene 101947425. Kind of assay: ATG_trAR_XSP1: Attagene TRANS-FACTORIAL Multi-Species (XSP1) HepG2 Assay for turtle Androgen Receptor (AR) (AID 2283786). Put shortly:
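Partial androgen stimulation is provided by 3 nM 6-alpha-fluorotestosterone in a multi-species trans-factorial panel expressing a turtle AR–GAL4 fusion in HepG2. After 24 h, reporter mRNA is measured by RT-PCR and capillary electrophoresis and fitted upward against DMSO.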

The target of assay [4] is Estrogen receptor beta (Homo sapiens) (UniProt Q92731). Description: ATG_hERb_XSP1: Attagene TRANS-FACTORIAL Multi-Species (XSP1) HepG2 Assay for human Estrogen Receptor (ESR2) (AID 2283788). Put shortly:
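Multiplexed trans-activation in transfected HepG2: ERβ-Gal4 reporter transcripts after 24 h treatment, detected by RT-PCR plus capillary electrophoresis.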

The target in assay [5] is GAL4 Transcription Factor (Internal Marker), GAL4 (gene 855828) (UniProt P04386). Description: ATG_GAL4_XSP1: Attagene TRANS-FACTORIAL Multi-Species (XSP1) HepG2 Assay for GAL4 Transcription Factor (Internal Marker) (AID 2283789). Put shortly: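 This background-control endpoint measures GAL4-driven reporter mRNA via RT-PCR and capillary electrophoresis of labelled fragments. Transiently transfected HepG2 cells were treated 24 h, with 3 nM 6-alpha-fluorotestosterone included, and gain-of-signal was fitted against DMSO.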

A short description of assay [6]: ATG_M_06_XSP1: Attagene TRANS-FACTORIAL Multi-Species (XSP1) HepG2 Assay for M06 Transcription Factor (Internal Marker) (AID 2283790). Put shortly:
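This background-control readout tracks M06 reporter mRNA, measured by RT-PCR and capillary electrophoresis. HepG2 cells transiently carrying the GAL4-UAS reporter panel were dosed for 24 h with 3 nM 6-alpha-fluorotestosterone added for partial AR stimulation; increases were scored relative to DMSO.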

A short description of assay [7]: ATG_M_61_XSP1: Attagene TRANS-FACTORIAL Multi-Species (XSP1) HepG2 Assay for M61 Transcription Factor (Internal Marker) (AID 2283797). Put shortly: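 Background-control readout: reporter transcripts measured by RT-PCR and capillary electrophoresis 24 h after dosing transiently transfected HepG2 multi-reporter cells, with 3 nM 6-alpha-fluorotestosterone present. Fitted in the positive direction relative to DMSO.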

Assay [8] is described as follows: ATG_M_32_XSP1: Attagene TRANS-FACTORIAL Multi-Species (XSP1) HepG2 Assay for M32 Transcription Factor (Internal Marker) (AID 2283799). Put shortly:
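Reporter transcripts from the M32 internal-control unit measured by RT-PCR, FAM labelling, HpaI digestion and capillary electrophoresis after 24 h compound exposure of transfected HepG2, 3 nM 6-alpha-fluorotestosterone included; DMSO baseline, positive-direction fit.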

Assay [9] deals with zebrafish Peroxisome Proliferator-activated Receptor gamma (PPARg), gene 557037. Description: ATG_zfPPARg_XSP1: Attagene TRANS-FACTORIAL Multi-Species (XSP1) HepG2 Assay for zebrafish Peroxisome Proliferator-activated Receptor gamma (PPARg) (AID 2283801). Put shortly: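 Trans-activation readout of chimeric zebrafish PPARg–GAL4 in transiently transfected human HepG2 cells, 24 h chemical exposure (medium includes 3 nM 6-alpha-fluorotestosterone). Reporter transcripts measured by RT-PCR and capillary electrophoresis, fitted as gain over DMSO.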

Assay [10] has as its target mouse Peroxisome Proliferator-activated Receptor gamma (PPARg), Pparg (gene 19016) (UniProt P37238). Kind of assay: ATG_mPPARg_XSP1: Attagene TRANS-FACTORIAL Multi-Species (XSP1) HepG2 Assay for mouse Peroxisome Proliferator-activated Receptor gamma (PPARg) (AID 2283802). Put shortly:
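Readout is reporter mRNA induction, measured by RT-PCR with 6-FAM labelling, HpaI digestion and capillary electrophoresis, 24 h post-dose relative to DMSO. Transient multi-reporter transfection of human HepG2 with mouse PPARg–GAL4 fusion; 3 nM 6-alpha-fluorotestosterone included.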

Assay [11] deals with Nuclear receptor subfamily 1 group I member 2 (Mus musculus) (UniProt O54915). Description: ATG_mPXR_XSP1: Attagene TRANS-FACTORIAL Multi-Species (XSP1) HepG2 Assay for mouse Pregnane X Receptor (PXR) (AID 2283803). Put shortly:
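Transiently transfected HepG2 cells expressing a receptor-Gal4 chimera drive a GAL4-UAS reporter; 3 nM 6-alpha-fluorotestosterone included. Reporter mRNA read 24 h post-dose by RT-PCR and capillary electrophoresis; gain of signal relative to DMSO.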

Assay [12] concerns the target frog Thyroid hormone Receptor alpha (TRa), thra-a (gene 397942) (UniProt P15204). Kind of assay: ATG_frTRa_XSP1: Attagene TRANS-FACTORIAL Multi-Species (XSP1) HepG2 Assay for frog Thyroid hormone Receptor alpha (TRa) (AID 2283804). Put shortly:
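Reporter transcript induction, measured by RT-PCR with 6-FAM labelling and capillary electrophoresis, 24 hr after dosing transiently transfected HepG2 cells expressing a frog TRa-GAL4 fusion; medium contained 3 nM 6-alpha-fluorotestosterone; increase over DMSO scored.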

For assay [13], the target named is human Thyroid hormone Receptor alpha (TRa), THRA (gene 7067) (UniProt P10827). Description: ATG_hTRa_XSP1: Attagene TRANS-FACTORIAL Multi-Species (XSP1) HepG2 Assay for human Thyroid hormone Receptor alpha (TRa) (AID 2283805). Put shortly:
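Reporter transcripts from the human TRa-Gal4 TRANS unit quantified by RT-PCR, fluorescent labeling and capillary electrophoresis after 24 hours of chemical exposure in transfected HepG2 cells; medium contains 3 nM 6-alpha-fluorotestosterone. Positive direction fit against DMSO.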

For assay [14], the system named is turtle Thyroid Hormone Receptor, alpha (TRa), gene 101949057. Description: ATG_trTRa_XSP1: Attagene TRANS-FACTORIAL Multi-Species (XSP1) HepG2 Assay for turtle Thyroid Hormone Receptor, alpha (TRa) (AID 2283806). Put shortly: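 After 24 h chemical exposure, reporter transcripts were measured by RT-PCR with fluorescent primer extension, HpaI digestion and capillary electrophoresis. Cells were transiently transfected HepG2 expressing exogenous NR-Gal4 chimeras; medium contained 3 nM 6-alpha-fluorotestosterone; fitted upward relative to DMSO.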

Assay [15] has as its target zebrafish Thyroid Hormone Receptor alpha (TRa), thraa (gene 30670) (UniProt Q98867). Description: ATG_zfTRa_XSP1: Attagene TRANS-FACTORIAL Multi-Species (XSP1) HepG2 Assay for zebrafish Thyroid Hormone Receptor alpha (TRa) (AID 2283807). Put shortly:
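Reporter transcripts driven by a chimeric zebrafish TRa–Gal4 protein were measured by RT-PCR with fluorescent labelling and capillary electrophoresis. These came from transiently transfected HepG2 cells after 24 h chemical exposure, with 3 nM 6-alpha-fluorotestosterone added; baseline was DMSO.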

For assay [16], the target named is human Thyroid hormone Receptor beta (TRb), THRB (gene 7068) (UniProt P10828). Kind of assay: ATG_hTRb_XSP1: Attagene TRANS-FACTORIAL Multi-Species (XSP1) HepG2 Assay for human Thyroid hormone Receptor beta (TRb) (AID 2283808). Put shortly:
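Readout is reporter mRNA induction measured by RT-PCR, fluorescent labelling and capillary electrophoresis, fitted upward relative to DMSO. Transiently transfected human HepG2 cells expressing NR-Gal4 chimeras were dosed for 24 h, medium containing 3 nM 6-alpha-fluorotestosterone.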

Assay [17] concerns the target zebrafish Thyroid Hormone Receptor beta (TRb), thrb (gene 30607) (UniProt Q9PVE4). Kind of assay: ATG_zfTRb_XSP1: Attagene TRANS-FACTORIAL Multi-Species (XSP1) HepG2 Assay for zebrafish Thyroid Hormone Receptor beta (TRb) (AID 2283809). Put shortly: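 HepG2 cells transiently transfected with multiplexed GAL4-UAS reporter units expressing chimeric zebrafish TRb–Gal4. Dosed 24 h with 3 nM 6-alpha-fluorotestosterone present; reporter mRNA measured by RT-PCR, HpaI digestion and capillary electrophoresis; gain of signal versus DMSO.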

In assay [18] the target is AR (gene 367) (UniProt P10275). Description: ACEA_AR_agonist_80hr: ACEA Biosciences xCELLigence Real-Time Cell Analysis on Androgen Receptor Agonism for Proliferation (AID 2283783).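 Note: hits increase impedance growth signal above DMSO baseline.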 Put shortly:
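Real-time cell-growth kinetics were recorded by electrode impedance in 22Rv1 cells exposed to test chemicals up to 100 uM final; the 80 h timepoint served as the readout, fitted upward relative to DMSO controls, in biological duplicate.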

Each structure is given as a SMILES string. Records with an inconclusive call do not appear. Calls of active or inactive are those of the source. Rule for the calls: active = hit-call score of the fitted dose curve at least 0.9, where 1 is the maximum; inconclusive = response in the unintended direction; inactive = score below 0.9.

Chain of AR (gene 367) (P10275 whole entry, looked up): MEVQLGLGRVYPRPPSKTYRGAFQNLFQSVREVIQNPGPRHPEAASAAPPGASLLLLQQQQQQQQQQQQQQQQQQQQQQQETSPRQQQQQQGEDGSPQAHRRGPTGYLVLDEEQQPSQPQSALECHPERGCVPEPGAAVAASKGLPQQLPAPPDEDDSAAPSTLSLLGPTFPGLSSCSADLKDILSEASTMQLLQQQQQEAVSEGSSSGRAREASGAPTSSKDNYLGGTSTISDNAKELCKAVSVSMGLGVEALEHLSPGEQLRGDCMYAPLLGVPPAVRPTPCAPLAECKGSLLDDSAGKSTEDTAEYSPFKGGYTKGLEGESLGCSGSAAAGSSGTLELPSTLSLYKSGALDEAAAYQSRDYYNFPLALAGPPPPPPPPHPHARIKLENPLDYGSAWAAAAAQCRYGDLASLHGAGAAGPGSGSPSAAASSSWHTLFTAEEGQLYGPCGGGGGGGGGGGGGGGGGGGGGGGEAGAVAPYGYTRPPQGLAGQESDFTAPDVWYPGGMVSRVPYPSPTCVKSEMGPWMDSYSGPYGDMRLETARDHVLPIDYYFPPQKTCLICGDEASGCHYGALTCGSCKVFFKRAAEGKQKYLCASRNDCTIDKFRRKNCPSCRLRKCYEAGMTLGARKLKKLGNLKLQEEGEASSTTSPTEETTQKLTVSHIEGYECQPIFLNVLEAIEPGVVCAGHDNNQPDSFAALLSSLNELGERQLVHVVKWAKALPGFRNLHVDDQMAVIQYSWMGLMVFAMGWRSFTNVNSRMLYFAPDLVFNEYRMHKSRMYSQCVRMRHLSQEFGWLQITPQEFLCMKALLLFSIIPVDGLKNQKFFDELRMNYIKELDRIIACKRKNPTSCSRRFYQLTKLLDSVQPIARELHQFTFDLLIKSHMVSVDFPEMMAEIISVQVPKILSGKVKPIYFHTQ
Chain of human Thyroid hormone Receptor alpha (TRa), THRA (gene 7067) (P10827 whole entry, looked up, the tested form may be a part): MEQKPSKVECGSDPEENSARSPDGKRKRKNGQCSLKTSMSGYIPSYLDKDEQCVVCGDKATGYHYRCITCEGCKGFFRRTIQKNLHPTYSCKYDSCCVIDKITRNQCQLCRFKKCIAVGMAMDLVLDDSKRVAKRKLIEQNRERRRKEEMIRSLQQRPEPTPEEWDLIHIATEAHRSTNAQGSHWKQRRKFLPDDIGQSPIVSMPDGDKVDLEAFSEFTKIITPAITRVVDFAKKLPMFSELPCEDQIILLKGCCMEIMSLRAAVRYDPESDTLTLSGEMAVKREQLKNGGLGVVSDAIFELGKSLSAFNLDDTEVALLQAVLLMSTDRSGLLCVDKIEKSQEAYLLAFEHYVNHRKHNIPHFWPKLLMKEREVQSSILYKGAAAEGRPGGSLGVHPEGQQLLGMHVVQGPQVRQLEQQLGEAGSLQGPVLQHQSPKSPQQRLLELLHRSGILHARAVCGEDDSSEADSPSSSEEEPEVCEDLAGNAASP
Chain of Estrogen receptor beta (Homo sapiens) (Q92731 whole entry, looked up, the tested form may be a part): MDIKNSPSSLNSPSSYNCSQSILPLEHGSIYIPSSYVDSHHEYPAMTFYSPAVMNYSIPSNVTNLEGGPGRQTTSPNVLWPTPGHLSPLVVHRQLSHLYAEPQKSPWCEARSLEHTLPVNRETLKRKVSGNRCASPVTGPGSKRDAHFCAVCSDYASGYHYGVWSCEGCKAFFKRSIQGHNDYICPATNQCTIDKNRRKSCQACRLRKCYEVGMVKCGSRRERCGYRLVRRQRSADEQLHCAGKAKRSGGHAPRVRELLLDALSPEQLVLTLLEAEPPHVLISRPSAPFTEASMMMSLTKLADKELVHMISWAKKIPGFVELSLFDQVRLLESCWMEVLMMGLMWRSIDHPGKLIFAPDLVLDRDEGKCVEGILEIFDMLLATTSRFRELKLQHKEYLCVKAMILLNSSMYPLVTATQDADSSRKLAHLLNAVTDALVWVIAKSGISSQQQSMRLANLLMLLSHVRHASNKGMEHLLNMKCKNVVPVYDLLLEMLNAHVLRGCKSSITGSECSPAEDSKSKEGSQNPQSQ
Chain of mouse Peroxisome Proliferator-activated Receptor gamma (PPARg), Pparg (gene 19016) (P37238 whole entry, looked up, the tested form may be a part): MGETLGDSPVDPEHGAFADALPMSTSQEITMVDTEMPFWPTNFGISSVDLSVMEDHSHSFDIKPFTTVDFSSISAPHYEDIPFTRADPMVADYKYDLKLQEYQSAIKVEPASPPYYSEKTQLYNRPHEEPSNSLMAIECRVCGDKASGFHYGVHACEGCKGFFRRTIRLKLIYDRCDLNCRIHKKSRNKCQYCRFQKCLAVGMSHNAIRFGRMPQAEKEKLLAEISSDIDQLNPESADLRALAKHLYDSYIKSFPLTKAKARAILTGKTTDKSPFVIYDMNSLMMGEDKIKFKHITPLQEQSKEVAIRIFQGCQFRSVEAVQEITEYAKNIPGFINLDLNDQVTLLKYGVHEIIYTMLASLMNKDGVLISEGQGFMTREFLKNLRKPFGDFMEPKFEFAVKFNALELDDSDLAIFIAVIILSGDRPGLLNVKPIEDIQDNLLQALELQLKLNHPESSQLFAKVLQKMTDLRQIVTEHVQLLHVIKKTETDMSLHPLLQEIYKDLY
Chain of frog Thyroid hormone Receptor alpha (TRa), thra-a (gene 397942) (P15204 whole entry, looked up, the tested form may be a part): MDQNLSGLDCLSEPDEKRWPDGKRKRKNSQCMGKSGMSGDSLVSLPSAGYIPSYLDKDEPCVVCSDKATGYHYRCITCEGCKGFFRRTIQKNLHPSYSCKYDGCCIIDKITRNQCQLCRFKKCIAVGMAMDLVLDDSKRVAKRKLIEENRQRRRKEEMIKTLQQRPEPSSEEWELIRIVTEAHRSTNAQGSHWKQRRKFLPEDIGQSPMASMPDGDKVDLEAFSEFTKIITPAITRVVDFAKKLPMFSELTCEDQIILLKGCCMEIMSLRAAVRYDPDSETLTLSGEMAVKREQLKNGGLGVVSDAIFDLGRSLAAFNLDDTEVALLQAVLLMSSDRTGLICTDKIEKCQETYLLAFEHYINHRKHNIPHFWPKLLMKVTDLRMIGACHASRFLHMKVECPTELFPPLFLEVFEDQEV
Chain of human Thyroid hormone Receptor beta (TRb), THRB (gene 7068) (P10828 whole entry, looked up, the tested form may be a part): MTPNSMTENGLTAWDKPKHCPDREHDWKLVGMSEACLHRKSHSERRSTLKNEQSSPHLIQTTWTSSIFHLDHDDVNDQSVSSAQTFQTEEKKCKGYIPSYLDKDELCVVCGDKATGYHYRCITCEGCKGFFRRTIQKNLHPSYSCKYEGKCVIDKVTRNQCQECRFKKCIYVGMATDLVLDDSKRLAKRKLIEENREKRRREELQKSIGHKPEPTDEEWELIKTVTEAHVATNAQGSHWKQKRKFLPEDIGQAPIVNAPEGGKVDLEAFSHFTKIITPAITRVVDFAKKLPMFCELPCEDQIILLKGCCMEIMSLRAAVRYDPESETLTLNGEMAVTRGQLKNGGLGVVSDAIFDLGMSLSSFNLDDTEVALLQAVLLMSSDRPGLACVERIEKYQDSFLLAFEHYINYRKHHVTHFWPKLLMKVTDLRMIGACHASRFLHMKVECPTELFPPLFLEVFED
Chain of zebrafish Thyroid Hormone Receptor beta (TRb), thrb (gene 30607) (Q9PVE4 whole entry, looked up, the tested form may be a part): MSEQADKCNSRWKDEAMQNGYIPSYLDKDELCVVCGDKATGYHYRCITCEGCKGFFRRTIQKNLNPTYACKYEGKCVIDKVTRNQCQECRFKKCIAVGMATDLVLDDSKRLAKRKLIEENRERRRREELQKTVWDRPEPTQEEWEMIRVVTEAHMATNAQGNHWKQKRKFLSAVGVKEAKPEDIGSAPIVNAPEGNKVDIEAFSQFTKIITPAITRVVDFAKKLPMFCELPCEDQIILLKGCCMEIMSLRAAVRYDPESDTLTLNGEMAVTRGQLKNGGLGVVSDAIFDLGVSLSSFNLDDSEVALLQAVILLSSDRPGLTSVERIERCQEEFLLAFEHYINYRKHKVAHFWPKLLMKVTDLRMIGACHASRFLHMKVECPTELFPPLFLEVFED
Chain of Nuclear receptor subfamily 1 group I member 2 (Mus musculus) (O54915 whole entry, looked up, the tested form may be a part): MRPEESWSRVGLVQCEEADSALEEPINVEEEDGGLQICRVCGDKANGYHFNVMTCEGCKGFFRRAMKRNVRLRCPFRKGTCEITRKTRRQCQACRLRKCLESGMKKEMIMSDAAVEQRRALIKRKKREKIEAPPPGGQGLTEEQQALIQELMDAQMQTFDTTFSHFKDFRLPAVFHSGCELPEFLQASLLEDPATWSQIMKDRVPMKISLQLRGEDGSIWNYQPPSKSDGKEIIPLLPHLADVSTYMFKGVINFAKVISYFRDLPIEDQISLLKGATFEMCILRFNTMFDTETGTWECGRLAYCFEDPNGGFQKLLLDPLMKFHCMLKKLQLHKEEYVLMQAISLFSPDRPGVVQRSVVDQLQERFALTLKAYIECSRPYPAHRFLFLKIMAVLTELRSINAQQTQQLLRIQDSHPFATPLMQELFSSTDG
Chain of zebrafish Thyroid Hormone Receptor alpha (TRa), thraa (gene 30670) (Q98867 whole entry, looked up, the tested form may be a part): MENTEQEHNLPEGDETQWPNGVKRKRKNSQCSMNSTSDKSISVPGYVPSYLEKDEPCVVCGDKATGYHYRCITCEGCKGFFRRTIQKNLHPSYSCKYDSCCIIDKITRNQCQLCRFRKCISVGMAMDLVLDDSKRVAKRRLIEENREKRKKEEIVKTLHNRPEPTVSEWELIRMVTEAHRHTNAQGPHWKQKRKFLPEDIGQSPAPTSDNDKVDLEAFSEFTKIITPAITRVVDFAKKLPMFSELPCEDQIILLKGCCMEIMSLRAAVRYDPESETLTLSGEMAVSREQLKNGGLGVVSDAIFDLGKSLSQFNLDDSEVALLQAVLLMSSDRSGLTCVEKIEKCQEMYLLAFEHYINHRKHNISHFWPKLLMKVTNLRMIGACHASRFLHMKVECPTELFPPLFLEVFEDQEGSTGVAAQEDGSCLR

In the case of `Clc1cc(Cl)c2c(c1)N=C1CCCCCN1C2`, the result in [1] was inactive.

As for `CN1C(=O)N(c2ccccc2Br)Cc2cnc(Nc3ccc4c(c3)OCC(CO)O4)nc21` (stereo not drawn), the AC50 in assay [1] was 1.81 µM (active).

`CN1C(=O)CC[C@H]1c1cccnc1`: the result in [1] was inactive.

`CCOC(=O)O[C@H](C)OC(=O)c1ccc2c(c1)cc(C(=O)NC1CCN(C(C)C)CC1)n2Cc1cc(-c2ccc(Cl)s2)on1`: the result in [1] was inactive.

Regarding `CO[C@H]1/C=C/O[C@@]2(C)Oc3c(C)c(O)c4c(O)c(c(/C=N/N5CCN(C)CC5)c(O)c4c3C2=O)NC(=O)/C(C)=C\C=C\[C@H](C)[C@H](O)[C@@H](C)[C@@H](O)[C@@H](C)[C@H](OC(C)=O)[C@@H]1C`, the outcome in assay [1] was inactive.

As to `CN(C)c1ccc(C(=C2C=CC(=[N+](C)C)C=C2)c2ccc(N(C)C)cc2)cc1`, the AC50 was 0.767 µM (active) in assay [1] and 0.167 µM (active) in the assay with AR (gene 367) [2].

Consider `CC(C)(c1cc(Br)c(O)c(Br)c1)c1cc(Br)c(O)c(Br)c1`, for which the result in assay [1], in assay [3], in assay [4], in assay [5], in [6] and in [7] was inactive. Besides, the molecule was called inactive in assay [8], in [11], in assay [14], in assay [15] and in assay [16]. Moreover, the AC50 in [9] was 9.55 µM (active); in assay [10], 2.06 µM (active); in assay [12] it was 3.79 µM (active); in [13], 3.39 µM (active); in [17] it was 13.9 µM (active).

On to `CN(C)C(=O)C1(N2CCCCC2)CCN(CC[C@@]2(c3ccc(Cl)c(Cl)c3)CN(C(=O)c3ccccc3)CCO2)CC1`, for which the AC50 was 9.2 µM (active) in [1] and 13.6 µM (active) in the assay with AR (gene 367) [2].

In the case of `Cc1occc1C(=O)Nc1ccc(C(=O)N2CCC(F)(F)/C(=C\C(=O)N3CCC(N4CCCCC4)CC3)c3ccccc32)cc1`, in the assay with AR (gene 367) [18], the outcome was inactive. Besides, the AC50 with AR (gene 367) [2] is 42.3 µM (active).

In the case of `Cc1ccc(C(C)C)cc1`, in the assay with AR (gene 367) [2], the molecule was classed as inactive.
